Among all 310,000 compounds or so, about 14,000 (4.5%) showed an effect of 50% or more. The effect is printed as a negative number. The list comes from a sample in which strong results are over-represented; it also holds similar structures and randomly drawn compounds.
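Also: peak tail current of the secondary pulse compared with the same well before compound.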

The target in the assay is human ether-à-go-go-related gene (hERG) potassium channel (human, UniProt Q12809). Kind of assay: primary screen, population patch clamp on CHO cells stably expressing hERG; higher = less effect of the substance.
human ether-à-go-go-related gene (hERG) potassium channel, sequence (Q12809 whole entry, looked up): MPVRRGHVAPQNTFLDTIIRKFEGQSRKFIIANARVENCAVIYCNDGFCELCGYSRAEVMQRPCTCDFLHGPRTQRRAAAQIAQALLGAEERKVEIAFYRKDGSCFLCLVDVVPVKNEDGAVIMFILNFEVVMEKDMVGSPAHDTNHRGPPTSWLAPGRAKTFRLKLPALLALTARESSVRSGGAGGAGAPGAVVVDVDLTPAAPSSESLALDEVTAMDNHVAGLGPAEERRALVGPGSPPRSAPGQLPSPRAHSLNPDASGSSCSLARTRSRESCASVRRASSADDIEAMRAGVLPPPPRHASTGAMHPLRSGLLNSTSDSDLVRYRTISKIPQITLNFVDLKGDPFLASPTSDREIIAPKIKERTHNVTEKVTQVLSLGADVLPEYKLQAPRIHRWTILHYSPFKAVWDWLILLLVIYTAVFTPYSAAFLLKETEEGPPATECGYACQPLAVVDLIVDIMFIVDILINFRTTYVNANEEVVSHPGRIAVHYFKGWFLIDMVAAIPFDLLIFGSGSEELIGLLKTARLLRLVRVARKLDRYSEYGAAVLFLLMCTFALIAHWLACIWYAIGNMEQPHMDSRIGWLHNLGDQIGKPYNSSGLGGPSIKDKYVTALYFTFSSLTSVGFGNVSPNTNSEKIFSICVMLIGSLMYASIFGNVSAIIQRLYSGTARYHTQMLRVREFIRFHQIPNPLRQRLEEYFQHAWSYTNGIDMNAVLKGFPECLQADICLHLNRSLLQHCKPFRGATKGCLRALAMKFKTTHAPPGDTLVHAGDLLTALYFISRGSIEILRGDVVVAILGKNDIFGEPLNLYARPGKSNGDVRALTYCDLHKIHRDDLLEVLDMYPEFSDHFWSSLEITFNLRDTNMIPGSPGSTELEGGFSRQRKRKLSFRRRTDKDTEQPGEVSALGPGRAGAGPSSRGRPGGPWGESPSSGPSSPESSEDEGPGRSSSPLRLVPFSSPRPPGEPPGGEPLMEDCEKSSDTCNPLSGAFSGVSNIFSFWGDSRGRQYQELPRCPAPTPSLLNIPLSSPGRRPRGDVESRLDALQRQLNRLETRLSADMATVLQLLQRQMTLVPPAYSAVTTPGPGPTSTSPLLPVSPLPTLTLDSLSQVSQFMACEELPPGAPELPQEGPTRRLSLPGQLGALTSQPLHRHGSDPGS
For the compound `NC(=O)CSc1ncc(-c2ccc([N+](=O)[O-])cc2)[nH]1`, the “hERG current change (%, negative = inhibition) at 10uM” value was -14.6%.

As to `O=C1CC(c2ccco2)CC2=C1C=Nc1ccccc1N2` (stereo not drawn), the “hERG current change (%, negative = inhibition) at 10uM” value was -24.9%.

In the case of `Cc1ccc(S(=O)(=O)N2CCC(C(=O)OCC(=O)NCCc3ccccc3)CC2)cc1C`, the “hERG current change (%, negative = inhibition) at 10uM” value was -8.07%.

As to `COc1ccc(C(=O)N(C)CCCC2CCCC2)cc1OC1CCN(C(C)C)CC1`, the “hERG current change (%, negative = inhibition) at 10uM” value is on record as -68.4%.

With `CN(CC#CC(O)(c1ccccc1)c1ccccc1)C(C)(C)C`, the “hERG current change (%, negative = inhibition) at 10uM” value is given as -69%.

As to `COc1ccc(C(C)(C)C)cc1NC(=S)NCCN1CCOCC1`, the “hERG current change (%, negative = inhibition) at 10uM” value is given as 1.38%.

On to `Cc1ccc(S(=O)(=O)N2CCN(C(=O)c3ccccc3Cc3ccccc3)CC2)c(C)c1`, for which the “hERG current change (%, negative = inhibition) at 10uM” value is 4.42%.

Turning to `C=CCc1ccc(OCCCCNC2CCCC2)c(OC)c1.O=C(O)C(=O)O`, the “hERG current change (%, negative = inhibition) at 10uM” value is recorded as -39.9%.

On to `Cc1ccc(C(=O)c2cc([N+](=O)[O-])ccc2N2CCN(C)CC2)cc1`, for which the “hERG current change (%, negative = inhibition) at 10uM” value is reported as -64.5%.

Take `NC(=O)CCCC1=NS(=O)(=O)c2ccccc2N1`: the “hERG current change (%, negative = inhibition) at 10uM” value is reported as 11.5%.

Regarding `Cc1cc(N2CCCc3ccccc32)n2ncnc2n1`, the “hERG current change (%, negative = inhibition) at 10uM” value was 6.99%.

Take `CCOc1ccccc1CNS(=O)(=O)c1cc(-c2cc(C)no2)ccc1C`: the “hERG current change (%, negative = inhibition) at 10uM” value stood at -19%.

With `Cc1cc(Nc2ccccc2)c2c([N+](=O)[O-])cc(C)c(C)c2n1`, the “hERG current change (%, negative = inhibition) at 10uM” value is given as -9.29%.

Regarding `Cc1ccc(C(=O)CSc2nc(N)cc(=O)[nH]2)cc1`, the “hERG current change (%, negative = inhibition) at 10uM” value was 2.68%.

Take `Cc1ccccc1NC(=S)NCC(c1cccnc1)N1CCOCC1` (stereo not drawn): the “hERG current change (%, negative = inhibition) at 10uM” value amounted to -4.07%.

For `Clc1ccccc1Nc1nc2ccccc2o1`, the “hERG current change (%, negative = inhibition) at 10uM” value is 10.5%.

As for `COc1ccc(-c2[nH]ncc2CN2C[C@@H]3CCC[C@H]2C3)c(F)c1`, the “hERG current change (%, negative = inhibition) at 10uM” value is 8.16%.

As for `COc1cc(/C=N/NC(=O)c2ccccn2)ccc1OC(=O)c1ccccc1Br`, the “hERG current change (%, negative = inhibition) at 10uM” value is -1.22%.

With `CCC(C)NC(=O)CSc1ccc(S(=O)(=O)N2CCN(Cc3ccccc3)CC2)cn1` (stereo not drawn), the “hERG current change (%, negative = inhibition) at 10uM” value is -16.6%.

`Cc1cccc2cc(CN(CCCO)C(=O)Nc3cccc(Cl)c3)c(=O)[nH]c12`: the “hERG current change (%, negative = inhibition) at 10uM” value came out at -28.4%.

With `CC1Cc2ccccc2N1C(=S)Nc1cccc(S(=O)(=O)N(C)C)c1` (stereo not drawn), the “hERG current change (%, negative = inhibition) at 10uM” value is reported as 2.06%.

For the compound `Cc1ccc(NC(=O)COC(=O)C2CC2(Cl)Cl)cc1C` (stereo not drawn), the “hERG current change (%, negative = inhibition) at 10uM” value amounted to -4.06%.

Regarding `COc1ccc(-n2cc(CNCCc3cnc[nH]3)c(-c3cccc(F)c3)n2)cc1`, the “hERG current change (%, negative = inhibition) at 10uM” value is reported as -28.9%.

Take `Cc1cccnc1NC(=O)c1ccc(Br)o1`: the “hERG current change (%, negative = inhibition) at 10uM” value is reported as 32.6%.

On to `CC1C(=O)N2CCCc3cc(S(=O)(=O)N(C)Cc4ccccc4)cc1c32` (stereo not drawn), for which the “hERG current change (%, negative = inhibition) at 10uM” value is -14.7%.

Turning to `CCN(CC)c1ccc(S(=O)(=O)N(CC)CC)cc1NC(=O)C1CCCC1`, the “hERG current change (%, negative = inhibition) at 10uM” value is given as -13.6%.

Take `O=C(CCCN1C(=O)c2ccccc2C1=O)NCC1CCCO1` (stereo not drawn): the “hERG current change (%, negative = inhibition) at 10uM” value is recorded as 12.2%.

Turning to `CC1CCCN(C(=O)c2ccc(Cl)c(S(=O)(=O)N3CCCCCC3)c2)C1` (stereo not drawn), the “hERG current change (%, negative = inhibition) at 10uM” value is given as -76.3%.

For `COc1ccc(-c2nnc(SCC#CCO)o2)cc1OC`, the “hERG current change (%, negative = inhibition) at 10uM” value was 4.93%.

In the case of `O=C(CCc1nnc2ccc(NCc3ccco3)nn12)Nc1ccc(F)cc1`, the “hERG current change (%, negative = inhibition) at 10uM” value worked out at -9.82%.

As to `CN(CCCC(=O)NCCc1ccccc1)S(=O)(=O)c1ccc([N+](=O)[O-])cc1`, the “hERG current change (%, negative = inhibition) at 10uM” value is given as -37.6%.

With `S=C(c1ccc(-c2cccc(Cl)c2)o1)N1CCCCC1`, the “hERG current change (%, negative = inhibition) at 10uM” value was 21.7%.

For `Cc1ccc(Cn2nnnc2CN2CCC(O)(c3ccccc3F)CC2)cc1`, the “hERG current change (%, negative = inhibition) at 10uM” value is given as -21.5%.

For `CCn1cc(CN2CCC(C(=O)Nc3ccc(Oc4ccccc4F)cc3)CC2)c(C)n1`, the “hERG current change (%, negative = inhibition) at 10uM” value is listed as -72.9%.

Regarding `CN(C)/C=N/c1nc2nccc(-c3ccc(F)cc3)n2n1`, the “hERG current change (%, negative = inhibition) at 10uM” value was found to be 13.8%.

`O=C(COc1ccccc1)N1CCN(C(=O)Cc2ccccc2)CC1`: the “hERG current change (%, negative = inhibition) at 10uM” value is given as -1.51%.

For `CCOc1ccc(-c2cnc(NCc3cccc4ccccc34)n2CCOC)cc1.O=C(O)C(=O)O`, the “hERG current change (%, negative = inhibition) at 10uM” value is -58.8%.

`O=C(c1cc(-c2ccc(Br)cc2)on1)N1CCCC1`: the “hERG current change (%, negative = inhibition) at 10uM” value is 10.3%.

For `COc1cccc(CNCc2ccc3c(c2)OCO3)c1.O=C(O)C(=O)O`, the “hERG current change (%, negative = inhibition) at 10uM” value is 13.7%.

As for `CCOC(=O)c1cn2nc(Oc3ccc(C#N)cc3)ccc2n1`, the “hERG current change (%, negative = inhibition) at 10uM” value is -54.1%.

For the compound `CCC(=O)N(CC)c1nc(-c2ccc(OC)cc2)cs1`, the “hERG current change (%, negative = inhibition) at 10uM” value amounted to -5.81%.

As to `CN(CCC(=O)Nc1cc(S(=O)(=O)N(C)C)ccc1Cl)CC(=O)Nc1ccc(F)cc1`, the “hERG current change (%, negative = inhibition) at 10uM” value was -50.1%.

For the compound `COc1ccc(CCNC(=O)C2CCN(C(=O)c3ccc([N+](=O)[O-])cc3)CC2)cc1`, the “hERG current change (%, negative = inhibition) at 10uM” value is reported as -65.6%.

`O=C(Nc1ccc(F)cc1)C1CCCN(c2cnccn2)C1` (stereo not drawn): the “hERG current change (%, negative = inhibition) at 10uM” value stood at -11.9%.

With `CCc1nnc(NS(=O)(=O)c2ccc(N=Cc3c(C)[nH]n(-c4ccc(Cl)cc4)c3=O)cc2)s1`, the “hERG current change (%, negative = inhibition) at 10uM” value is reported as 17.7%.

These data come from paper PMC4336329 (PLoS ONE, 2015).
